The results in this text go back to PubChem BioAssay.

Results filed as inconclusive are left out. Calls of active or inactive are those of the source.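 The calls were made as follows, unless noted: active = binding below the plate cutoff, the plate median minus 3 SD, with a reading above zero; inconclusive = below the plate cutoff but reading exactly zero; inactive = the rest.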

Experiment [1] is described as follows: yeast TOR pathway RPL19A-GFP modulators, primary screen, cell-based, S. cerevisiae, multiplex flow cytometry (AID 1862; in the data active = percent of DMSO control GFP below about 86%;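 also: lower values mimic rapamycin by blocking the RPL19A rise seen in DMSO cells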). The settings on record: S. cerevisiae RPL19A-GFP strain, flow cytometry fluorescence, 3 h; at 10 µM; stronger effect = lower value. For orientation: A flow cytometer gives signals particle by particle.
The nature of experiment [2]: modulators of MEP2-GFP levels in yeast, primary screen, S. cerevisiae, multiplex flow cytometry (AID 1867;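 active = GFP response, as percent of the DMSO control, above the screen-wide mean plus 3 SD, about 139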;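 also: median GFP channel fluorescence of barcode-gated MEP2-GFP cells measured by flow cytometry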). The settings on record: S. cerevisiae MEP2-GFP strain, 3 h, at 10 µM, stronger effect = higher value, 100% means same as DMSO wells.
Experiment [3] in a line: modulators of CIT2-GFP expression in yeast, primary screen, S. cerevisiae, GFP fusion, multiplex flow cytometry (AID 1870;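 active = percent response above a set limit, the screen-wide mean plus 3 SD, cut at about 130% in these data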;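 also: barcoded CIT2-GFP strain pooled with four other GFP strains with rapamycin as positive control; median GFP fluorescence per well over plate mean of DMSO wells so 100% = DMSO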). The conditions noted are these: 3 h, at 10 µM, stronger effect = higher value.
The nature of experiment [4]: modulators of LAP4-GFP expression in yeast, primary screen, S. cerevisiae, multiplex flow cytometry (AID 1873;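 active = GFP signal, as percent of the solvent control, above the screen mean plus 3 SD, about 149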). The conditions noted are these: 3 h, at 10 µM, stronger effect = higher value.
A short description of experiment [5]: modulators of AGP1-GFP expression in yeast TOR pathway, primary screen, cell-based, multiplex flow cytometry, S. cerevisiae (AID 1887;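 active = GFP signal above the screen-wide mean plus 3 SD, that is over about 124.5% of the solvent control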;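 also: AGP1-GFP fusion strain of S. cerevisiae within a five-strain barcoded multiplex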). The settings on record: 3 h, at 10 µM, stronger effect = higher value.
Experiment [6] is described as follows: inhibitors of CD8+ T cell-vesicle binding, pilot screen, LFA-1/ICAM-1 modulator project, MLPCN validation set, flow cytometry (AID 2523;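 active = response below a set limit, under 55% cells CD8-positive and vesicle-bound, and CD8 cells' 90th-percentile brightness under 279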;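 as to vesicle binding response: mean PE anti-B7-1 fluorescence of CD8+ cells relative to row control; 100% = QL9-loaded vesicles with DMSO vehicle in the same plate row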). The settings on record: 2C mouse CD8+ T cells, at 7 µM, stronger effect = lower value; double positive events: measured here: CD8+/vesicle+ event percentage.
Experiment [7] concerns the target Integrin beta-1 (Homo sapiens) + Integrin alpha-4 (Homo sapiens) (UniProt P13612+P05556). Put plainly: inhibition of HUTS-21 binding to VLA-4, pilot screen, VLA-4 allosteric modulator project, U937 cells, HUTS-21 mAb, flow cytometry, validation set (AID 2674;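 active = inhibition above 50%, about 3 SD of the validation set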;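 also: antibody binding induced by the VLA-4 ligand LDV present at three times its Kd; 0% = LDV ligand with antibody and no compound and 100% = antibody without LDV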). The settings on record: HUTS-21 LIBS mAb binding, at 6.7 µM, stronger effect = higher value, binding induced by LDV ligand.

A short description of experiment [8]: superoxide lowering in aged yeast cells, pilot screen, validation compound set (AID 2706;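 active = superoxide response below 65% of plate, a cut near 3 SD across the whole screen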;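 also: yeast exposed to compound for one week at 30 degrees C before staining; 100% = mean of all compound wells on the same plate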). The conditions noted are these: S. cerevisiae aging, superoxide DHE fluorescence; at 10 µM; stronger effect = lower value.
Experiment [9] concerns the target Beta-adrenergic receptor kinase 1 (Homo sapiens) (UniProt P25098). Put plainly: GRK2 binders displacing RNA aptamer, biochemical, validation, human GRK2, bead flow cytometry (AID 488806;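 active = aptamer binding inhibition above 30%, about 3 SD of noise from non-fluorescent compounds; inactive = inhibition at or below 30%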). The conditions noted are these: bead-bound GRK2, FAM-aptamer displacement, at 10 µM, stronger effect = higher value.
Experiment [10] addresses Beta-2 adrenergic receptor (Homo sapiens) (UniProt P07550). The experiment is described as follows: beta2AR agonists driving receptor internalization, pilot screen, cell-based, FAP fluorogen, flow cytometry, validation set (AID 504459;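 active = percent response above 42, roughly 3 SD of non-fluorescent test compounds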;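 also: agonist-driven loss of surface beta2AR via internalization measured by FAP dye flow cytometry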). The settings on record: Am2.2-beta2AR cells, FAP surface receptor flow cytometry; at 10 µM; stronger effect = higher value.
Experiment [11] deals with AP-2 complex subunit beta (Homo sapiens) (UniProt P63010). The experiment is described as follows: inhibitors of arrestin peptide binding to AP2, pilot screen, biochemical, validation set, GST-AP2 beads, flow cytometry (AID 504541;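 active = inhibition above 54%, about 3 SD of non-fluorescent compounds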;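 also: AP2 carries R879A mutation and is captured from E. coli lysate; bead-bound FITC arrestin peptide fluorescence measuring arrestin peptide binding to AP2; 0% = DMSO wells and 100% = excess unlabeled arrestin peptide control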). The conditions noted are these: FITC arrestin peptide, at 10 µM, stronger effect = higher value, AP2 beta2 appendage fragment, R879A mutant.
Chain of AP-2 complex subunit beta (Homo sapiens) (P63010 whole entry, looked up, the tested form may be a part, one chain of several): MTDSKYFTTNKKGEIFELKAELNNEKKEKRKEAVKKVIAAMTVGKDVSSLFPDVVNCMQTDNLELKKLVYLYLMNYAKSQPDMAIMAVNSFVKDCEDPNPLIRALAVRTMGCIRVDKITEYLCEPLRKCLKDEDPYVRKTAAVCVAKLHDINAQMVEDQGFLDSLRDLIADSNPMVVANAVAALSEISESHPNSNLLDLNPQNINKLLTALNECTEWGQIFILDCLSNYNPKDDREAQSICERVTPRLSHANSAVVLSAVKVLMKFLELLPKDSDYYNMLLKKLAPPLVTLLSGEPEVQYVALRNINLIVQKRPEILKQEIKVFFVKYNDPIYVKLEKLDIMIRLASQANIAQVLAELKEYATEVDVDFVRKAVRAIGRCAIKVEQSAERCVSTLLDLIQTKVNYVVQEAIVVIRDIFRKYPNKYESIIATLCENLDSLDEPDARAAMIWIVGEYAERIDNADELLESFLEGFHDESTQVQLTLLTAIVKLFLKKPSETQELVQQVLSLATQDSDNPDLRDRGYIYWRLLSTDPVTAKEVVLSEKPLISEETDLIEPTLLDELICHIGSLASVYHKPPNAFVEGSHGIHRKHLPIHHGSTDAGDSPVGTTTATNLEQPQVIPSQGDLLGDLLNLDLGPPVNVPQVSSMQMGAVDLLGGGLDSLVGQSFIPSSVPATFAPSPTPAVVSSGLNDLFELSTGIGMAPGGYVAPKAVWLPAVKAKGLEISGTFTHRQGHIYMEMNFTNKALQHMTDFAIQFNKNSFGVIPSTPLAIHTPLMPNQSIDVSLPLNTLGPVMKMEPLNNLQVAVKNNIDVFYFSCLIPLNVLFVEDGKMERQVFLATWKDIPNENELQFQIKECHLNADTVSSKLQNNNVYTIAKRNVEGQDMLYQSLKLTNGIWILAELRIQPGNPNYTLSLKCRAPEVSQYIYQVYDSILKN
A short description of experiment [12]: yeast V-ATPase proton transport modulators, S. cerevisiae, pHLuorin, HTS validation (AID 504600; in the data active = response above about 15%;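 also: plate controls were DMSO for no effect and reference compound for full effect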). The conditions noted are these: S. cerevisiae pHLuorin cytosolic pH, at 10 µM, stronger effect = higher value.
Experiment [13] deals with anti-desmoglein-3 scFv antibody binding to human DSG3. Put plainly: inhibitors of anti-DSG3 scFv binding to DSG3, pilot screen, biochemical, validation compound set, bead-based, flow cytometry (AID 588368).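 Also: signal is the median channel fluorescence of bead-bound GFP antibody.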 The conditions noted are these: Protein G beads, DSG3-Fc, scFv-GFP binding, at 10 µM, stronger effect = lower value.
Experiment [14] is described as follows: inhibitors of fungal efflux pumps CDR1, CDR2, MDR1, pilot screen, validation compound set, multiplex, phenotypic (AID 588506;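 active = efflux inhibition above 0.42, the validation set average plus 4 SD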;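 also: Nile Red retained in cells so higher fluorescence means more efflux inhibition; 0 = negative control wells and 1 = enniatin B 25 µM full block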). The settings on record: S. cerevisiae pump-expressing triplex, Nile Red efflux flow cytometry; at 10 µM; stronger effect = higher value; the pumps come from Candida albicans.
Experiment [15] addresses ATP-binding cassette sub-family B member 6 (Homo sapiens) (UniProt Q9NP58). The experiment is described as follows: ABCB6 transporter inhibitors, pilot screen, K562-ABCB6 cells, flow cytometry, validation set (AID 588550;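 active = inhibition above the screen-wide mean plus 3 SD, about 51%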;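 also: 0% = DMSO wells and 100% = benzethonium chloride 70 µM positive control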). The settings on record: K562-ABCB6 porphyrin accumulation, 1 h, at 10 µM, stronger effect = higher value.
A short description of experiment [16]: promoters of myeloid differentiation in arrested cells, primary screen, cell-based, GFP/MAC1 double positive, flow cytometry, validation set (AID 588685;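 active = differentiation response of at least 50%, scaled between solvent and reference control, from cells with both markers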;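 also: compound exposure lasts four days before antibody staining and flow analysis; 0% = DMSO wells and 100% = 5 µM fulvestrant positive control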). The settings on record: ER-HoxA9 marrow cells, stronger effect = higher value, normalized: vehicle 0, fulvestrant 100.

Chain of Beta-adrenergic receptor kinase 1 (Homo sapiens) (P25098 whole entry, looked up): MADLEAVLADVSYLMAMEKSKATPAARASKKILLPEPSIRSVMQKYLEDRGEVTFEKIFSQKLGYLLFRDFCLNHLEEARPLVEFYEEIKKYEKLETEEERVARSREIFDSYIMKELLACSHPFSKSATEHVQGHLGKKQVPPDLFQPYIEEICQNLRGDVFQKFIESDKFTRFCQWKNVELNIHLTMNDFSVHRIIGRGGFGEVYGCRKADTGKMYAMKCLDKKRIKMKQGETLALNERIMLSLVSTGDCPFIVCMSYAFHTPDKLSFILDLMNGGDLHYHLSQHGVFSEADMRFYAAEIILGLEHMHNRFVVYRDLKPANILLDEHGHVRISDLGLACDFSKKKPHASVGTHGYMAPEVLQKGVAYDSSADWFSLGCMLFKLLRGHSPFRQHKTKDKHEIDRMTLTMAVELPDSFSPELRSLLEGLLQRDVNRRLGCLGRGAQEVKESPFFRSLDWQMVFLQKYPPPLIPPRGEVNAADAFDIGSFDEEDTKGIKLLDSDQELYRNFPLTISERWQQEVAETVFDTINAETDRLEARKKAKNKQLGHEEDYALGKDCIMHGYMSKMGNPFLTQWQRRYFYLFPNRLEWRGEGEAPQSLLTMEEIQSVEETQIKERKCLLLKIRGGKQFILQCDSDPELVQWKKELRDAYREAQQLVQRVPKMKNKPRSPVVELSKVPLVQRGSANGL
Chain of Beta-2 adrenergic receptor (Homo sapiens) (P07550 whole entry, looked up): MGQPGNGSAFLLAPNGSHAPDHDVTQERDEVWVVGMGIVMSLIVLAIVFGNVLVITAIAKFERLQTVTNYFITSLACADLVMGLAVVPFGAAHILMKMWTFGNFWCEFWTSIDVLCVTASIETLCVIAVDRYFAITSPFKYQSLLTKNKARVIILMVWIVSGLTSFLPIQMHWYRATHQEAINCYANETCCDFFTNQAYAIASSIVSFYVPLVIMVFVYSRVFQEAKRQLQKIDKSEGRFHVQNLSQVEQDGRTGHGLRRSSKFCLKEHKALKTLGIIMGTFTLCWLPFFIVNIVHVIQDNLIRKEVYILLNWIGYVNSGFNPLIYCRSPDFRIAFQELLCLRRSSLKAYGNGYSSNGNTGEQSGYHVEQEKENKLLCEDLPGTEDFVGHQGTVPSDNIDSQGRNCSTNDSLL
Chain of Integrin beta-1 (Homo sapiens) + Integrin alpha-4 (Homo sapiens) (P05556 whole entry, looked up): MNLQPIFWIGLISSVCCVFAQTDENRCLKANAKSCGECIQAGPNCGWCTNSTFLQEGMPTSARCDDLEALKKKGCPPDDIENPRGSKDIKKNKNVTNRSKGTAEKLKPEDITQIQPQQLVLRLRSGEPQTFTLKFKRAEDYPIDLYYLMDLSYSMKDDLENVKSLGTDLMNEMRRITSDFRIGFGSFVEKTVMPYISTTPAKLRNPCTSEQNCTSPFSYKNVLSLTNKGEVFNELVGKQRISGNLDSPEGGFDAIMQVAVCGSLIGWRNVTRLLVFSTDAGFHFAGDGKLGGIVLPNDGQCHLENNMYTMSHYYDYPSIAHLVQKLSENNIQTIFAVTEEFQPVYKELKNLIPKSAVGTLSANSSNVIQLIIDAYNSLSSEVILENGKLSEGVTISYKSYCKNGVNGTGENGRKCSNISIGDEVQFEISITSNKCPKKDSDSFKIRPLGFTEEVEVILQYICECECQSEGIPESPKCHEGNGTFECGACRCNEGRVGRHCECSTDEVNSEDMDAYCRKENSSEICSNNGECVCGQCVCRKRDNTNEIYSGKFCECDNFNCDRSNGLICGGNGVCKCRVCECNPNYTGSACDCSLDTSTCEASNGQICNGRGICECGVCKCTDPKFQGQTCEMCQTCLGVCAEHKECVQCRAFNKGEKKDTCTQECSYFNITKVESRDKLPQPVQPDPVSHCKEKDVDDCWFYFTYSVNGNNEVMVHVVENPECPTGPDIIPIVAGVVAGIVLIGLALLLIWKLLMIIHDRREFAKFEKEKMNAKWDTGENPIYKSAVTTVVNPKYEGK
Chain of Integrin beta-1 (Homo sapiens) + Integrin alpha-4 (Homo sapiens) (P13612 whole entry, looked up): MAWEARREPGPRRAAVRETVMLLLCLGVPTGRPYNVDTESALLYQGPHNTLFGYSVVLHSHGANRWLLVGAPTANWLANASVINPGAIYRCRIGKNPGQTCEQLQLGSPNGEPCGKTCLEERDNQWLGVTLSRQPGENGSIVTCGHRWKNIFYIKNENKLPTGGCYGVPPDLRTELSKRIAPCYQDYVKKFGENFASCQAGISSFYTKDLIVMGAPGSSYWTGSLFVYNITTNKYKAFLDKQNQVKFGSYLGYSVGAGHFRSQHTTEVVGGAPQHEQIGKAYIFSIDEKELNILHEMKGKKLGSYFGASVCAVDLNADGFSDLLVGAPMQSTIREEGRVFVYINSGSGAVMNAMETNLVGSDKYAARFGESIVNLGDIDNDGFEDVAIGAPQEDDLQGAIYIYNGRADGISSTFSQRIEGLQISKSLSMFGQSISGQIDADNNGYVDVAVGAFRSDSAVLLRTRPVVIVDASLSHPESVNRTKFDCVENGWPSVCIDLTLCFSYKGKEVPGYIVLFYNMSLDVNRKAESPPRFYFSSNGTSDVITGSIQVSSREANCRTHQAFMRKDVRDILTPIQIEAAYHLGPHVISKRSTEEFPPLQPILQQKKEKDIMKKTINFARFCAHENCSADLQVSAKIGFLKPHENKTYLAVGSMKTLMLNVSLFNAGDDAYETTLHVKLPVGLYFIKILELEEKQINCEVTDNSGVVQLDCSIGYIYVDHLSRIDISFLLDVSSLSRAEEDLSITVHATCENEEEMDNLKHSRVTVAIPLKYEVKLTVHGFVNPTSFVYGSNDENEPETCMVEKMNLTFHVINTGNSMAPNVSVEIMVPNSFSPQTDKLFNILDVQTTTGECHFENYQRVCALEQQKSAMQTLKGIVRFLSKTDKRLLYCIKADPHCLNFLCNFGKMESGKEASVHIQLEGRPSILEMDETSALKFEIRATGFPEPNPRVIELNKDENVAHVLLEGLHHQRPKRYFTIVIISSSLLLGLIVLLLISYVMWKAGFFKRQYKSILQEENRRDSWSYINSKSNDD
Chain of ATP-binding cassette sub-family B member 6 (Homo sapiens) (Q9NP58 whole entry, looked up): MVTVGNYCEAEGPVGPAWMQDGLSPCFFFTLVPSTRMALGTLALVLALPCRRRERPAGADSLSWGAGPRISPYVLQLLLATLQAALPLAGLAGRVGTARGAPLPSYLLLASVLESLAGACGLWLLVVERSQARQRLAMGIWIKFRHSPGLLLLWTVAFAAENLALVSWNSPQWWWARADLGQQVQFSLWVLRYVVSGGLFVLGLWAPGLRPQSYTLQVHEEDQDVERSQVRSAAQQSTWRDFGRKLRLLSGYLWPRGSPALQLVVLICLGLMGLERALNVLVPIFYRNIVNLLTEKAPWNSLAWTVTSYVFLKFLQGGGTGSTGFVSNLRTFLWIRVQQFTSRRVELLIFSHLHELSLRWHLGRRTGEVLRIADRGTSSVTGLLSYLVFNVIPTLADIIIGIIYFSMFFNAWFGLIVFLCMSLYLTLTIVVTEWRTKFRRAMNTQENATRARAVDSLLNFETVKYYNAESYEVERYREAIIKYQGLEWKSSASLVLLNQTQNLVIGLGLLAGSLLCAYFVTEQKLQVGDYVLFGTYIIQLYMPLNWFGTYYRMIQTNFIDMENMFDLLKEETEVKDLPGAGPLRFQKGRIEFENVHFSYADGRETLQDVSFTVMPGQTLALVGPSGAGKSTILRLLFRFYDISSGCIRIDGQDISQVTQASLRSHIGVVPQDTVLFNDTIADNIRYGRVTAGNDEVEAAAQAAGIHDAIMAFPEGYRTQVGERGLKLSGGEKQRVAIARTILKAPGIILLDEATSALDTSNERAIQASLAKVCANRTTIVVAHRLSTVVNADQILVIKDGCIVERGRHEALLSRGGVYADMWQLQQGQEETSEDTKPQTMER

Regarding `CC(C)N(Cc1nccn1C)C(=O)CC1C(=O)NCCN1Cc1ccccc1C(F)(F)F` (stereo not drawn), the percent of DMSO control GFP in experiment [1] was 102% (inactive). The GFP response vs DMSO is 98.7% (inactive) in experiment [2] and 97% (inactive) in [4]. The percent response of DMSO control in experiment [3] was 102% (inactive). The GFP response, % of DMSO in experiment [5] is 103% (inactive). For the same compound, the double positive events in experiment [6] is 71.7%. Besides, the vesicle binding response in experiment [6] is 182% (inactive). In addition, the results for the inhibition in experiment [7], in [11] and in experiment [15] were 4.27% (inactive), -0.01% (inactive) and 6% (inactive), respectively. Further, the superoxide response (% of plate) in experiment [8] was 82.9% (inactive). For the same compound, the aptamer binding inhibition in [9] was -2% (inactive). Also, the response is 2.35% (inactive) in experiment [10] and -1.67% (inactive) in experiment [12]. Besides, the binding (% of control) in experiment [13] is 102% (inactive). In addition, the efflux inhibition (fraction of control) in [14] is -0.5 (inactive). Besides, the differentiation response in experiment [16] is -0.18% (inactive).

With `O=S(=O)(CCc1nc2ccccc2[nH]1)c1ccc(Cl)cc1`, the percent of DMSO control GFP in [1] is 98.6% (inactive). Further, the GFP response vs DMSO was 106% (inactive) in experiment [2] and 124% (inactive) in experiment [4]. In experiment [3], the percent response of DMSO control was 98.6% (inactive). Also, the GFP response, % of DMSO in experiment [5] was 99.7% (inactive). The compound also had a double positive events in experiment [6] of 60.3%. Also, the vesicle binding response in experiment [6] was 159% (inactive). Further, the inhibition in experiment [7] is -7.25% (inactive); in experiment [11], -4.72% (inactive); in experiment [15], -7% (inactive). Further, the superoxide response (% of plate) in experiment [8] was 104% (inactive). The aptamer binding inhibition in experiment [9] was -2% (inactive). Moreover, the response in experiment [10] was 13.4% (inactive); in experiment [12] it was -0.13% (inactive). The binding (% of control) in experiment [13] is 103% (inactive). In experiment [14], the efflux inhibition (fraction of control) is -0.21 (inactive). Moreover, in experiment [16], the differentiation response was -16.8% (inactive).

On to `CCCCC(=O)O[C@H]1CC[C@H]2[C@@H]3CCc4cc(O)ccc4[C@H]3CC[C@]12C`, for which the percent of DMSO control GFP in experiment [1] was 100% (inactive). The figures for the GFP response vs DMSO in experiment [2] and in experiment [4] were 105% (inactive) and 125% (inactive), respectively. Besides, the percent response of DMSO control in experiment [3] is 109% (inactive). Also, the GFP response, % of DMSO in experiment [5] is 116% (inactive). Further, the double positive events in experiment [6] was 62.5%. Besides, the vesicle binding response in experiment [6] was 210% (inactive). Also, the values for the inhibition in [7], in experiment [11] and in experiment [15] were 29.5% (inactive), 30.7% (inactive) and -1% (inactive), respectively. Also, the superoxide response (% of plate) in experiment [8] is 93.8% (inactive). In experiment [9], the aptamer binding inhibition was -4% (inactive). The response was 52.1% (active) in [10] and -0.48% (inactive) in [12]. Also, the binding (% of control) in [13] was 106% (inactive). For the same compound, the efflux inhibition (fraction of control) in [14] is -0.17 (inactive). In addition, in experiment [16], the differentiation response was -6.96% (inactive).

`CC(C)[C@H]1CN(C)CCN1Cc1cn(C)nc1-c1cccc(Cl)c1`: the percent of DMSO control GFP in experiment [1] was 105% (inactive). Moreover, the figures for the GFP response vs DMSO in [2] and in experiment [4] were 104% (inactive) and 90.1% (inactive), respectively. Also, the percent response of DMSO control in experiment [3] is 98.9% (inactive). Besides, the GFP response, % of DMSO in experiment [5] was 102% (inactive). The same compound displayed a double positive events in experiment [6] of 58.1%. Besides, the vesicle binding response in [6] is 48.9% (inactive). Moreover, the inhibition was 3.7% (inactive) in experiment [7], 19.9% (inactive) in experiment [11] and 1% (inactive) in [15]. Besides, the superoxide response (% of plate) in experiment [8] is 104% (inactive). The aptamer binding inhibition in experiment [9] is -1% (inactive). In addition, the values for the response in [10] and in experiment [12] were -4.02% (inactive) and -0.96% (inactive), respectively. Moreover, in experiment [13], the binding (% of control) is 99.3% (inactive). In addition, the efflux inhibition (fraction of control) in experiment [14] was 0.3 (inactive). In addition, the differentiation response in experiment [16] was 3.18% (inactive).

For orientation: inhibition means the drop in the measured response relative to a control, in per cent.
